# PubChem BioAssay AID1347434 (National Center for Advancing Translational Sciences (NCATS), 2020)
# The whole screen tested about 1,200 compounds, of which about 30 (2%) were called active. Roughly 23% stayed inconclusive and do not appear here. The call rests on the fitted dose curve; in most records, active means well fitted inhibition curve with a large enough effect; inconclusive means small, poorly fitted or top-dose-only effect; inactive means flat fitted curve, though single readings scatter. Shown is part of a subset that was picked to be rich in actives. A call without a number means that no potency is given here.
# Target: Single-stranded DNA cytosine deaminase (Homo sapiens) (UniProt Q9GZX7)
# Sequence (Q9GZX7 whole entry, looked up): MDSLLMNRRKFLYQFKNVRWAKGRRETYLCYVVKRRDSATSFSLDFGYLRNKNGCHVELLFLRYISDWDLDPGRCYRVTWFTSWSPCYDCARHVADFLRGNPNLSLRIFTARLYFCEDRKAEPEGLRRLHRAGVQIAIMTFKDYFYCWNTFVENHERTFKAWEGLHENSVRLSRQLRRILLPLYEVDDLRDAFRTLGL
# Assay: Confirmatory qHTS assay for inhibitors of Activation Induced Cytidine Deaminase (AID): AID signals
# Conditions: recombinant AID, FRET deamination/UDG coupled fluorescence, 4 h; series mostly up to 115 µM
# Description: Assay Provider (PI) Patricia Gearhart Ph.D. National Institute on Aging National Institute of Health (NIH), Bethesda, MD Assay Provider (PI) Rahul Kohli Ph.D. Perelman School of Medicine University of Pennsylvania, Philadelphia, PA Activation-Induced Deaminase (AID) is a cytosine deaminase which converts cytosine into uracil within stretches of ssDNA. The presence of uracil in DNA initiates a cascade of mutagenic DNA repair to introduce point mutations and DNA double strand breaks. Specific targeting of AID to the immunoglobulin heavy chain loci (Igh) promotes mutagenesis in the antibody variable region for somatic hypermutation (SHM) or switch regions leading to class switch recombination (CSR). However, AID also plays a role in accumulating unnecessary mutations across the genome. Mis-targeting of AID results in the initiation of tumor development and leads to greater drug resistance among cancer cells when continually expressed. To identify an AID inhibitor, a small molecule library will be screened in collaboration with NCATS core facility at NIH. To confirm biological function, inhibitors will be examined in an in vitro murine B-cell activation assay and subsequent secondary validation screens. Top molecules will be further screened to identify inhibitory efficacy against a wild type primary splenocytes assay. Using these approaches, we hope to identify a small molecule with great efficacy and low toxicity for use as a molecular probe to further characterize AID's intricacies, or even as a therapeutic. A FRET based analysis of cytosine deamination, was developed to identify potential inhibitors of AID catalytic activity. This screen has two signal output, Read 1 evaluates the AID inhibition response. The second readout (Read 2) evaluates UDG response and is uses as a counterscreen to exclude false positive inhibitors. Inhibition in AID and inactivity in the UDG signal is the desired outcome for this assay.
# PROTOCOL TABLE SEQUENCE No. (e.g., 1, 2, 3, etc.); […] (e.g., Cells, Incubation, Reagent, etc.); VALUE; DESCRIPTION 1a; Reagent; 3 uL; [4/3x] 1 uM AID/2.67 U/mL UDG 1b; Reagent; 3 uL; 2 U/mL UDG 1c; Reagent; 3 uL; 1 uM AID 2a; Compound; 46 nL; Follow-up plates (0.64 uM - 10 mM) 2b; Control; 46 nL; ATA (16.4 nM - 10 mM) 3; Time; 10 min; incubation at room temperature 4; Reagents; 1 uL; [4x] 250 nM DJC20 / 250 nM DJC23 [Substrate] 5; Time; 4 hr; incubation at room temperature 6; Reagent; 4 uL; [2x] 250 mM NaOH 7; Time; 15 sec; centrifuge at 1000 rpm 8; Time; 30 min; incubation at room temperature 9a; Detection; fluorescence (Read 1: AID); EnVision (PerkinElmer) plate reader, 540 excitation and 590 emission filters 9b; Detection; fluorescence (Read 2: UDG); EnVision (PerkinElmer) plate reader, 560 excitation and 665 emission filters NOTES (numbers refer to sequence above) 1a; Reagents were dispensed in a medium-binding black solid-bottom Greiner plates (789176F) using a BioRptr liquid dispenser. Dispense 3 uL of [4/3x] 1 uM AID (provided by Kohli lab) and [4/3x] 2 U/mL UDG (NEB M0280L) into columns 1, 2, 5 to 48. 1b; Dispense 3 uL of [4/3x] 2 U/mL UDG into column 3. 1c; Dispense 3 uL of [4/3x] 1 uM AID into column 4. 2a; Compound ([…] [uM]: 0.64; 3.2; 16; 80; 400; 2,000; 10,000; 20,000) double pin-transferred (Dip Factor = 2) using the Kalypsys (Wako USA) pintool equipped with a 1536 pinhead for a final concentration range of 7.32 nM - 114 uM. 2b; 10 mM Aurintricarboxylic Acid (Sigma A1895) (ATA, 8-point, n = 2, 1:2.5 dilution in column 2) double pin-transferred (Dip Factor = 2) using the Kalypsys (Wako USA) pintool equipped with a 1536 pinhead for a [final] range of 186 nM - 114 uM. 3; Room temperature incubation. 4; Dispense 1 uL of substrate mixture from the Kohli lab [4x] […] DJC20 and [4x] 250 nM DJC23 into columns 1 to 48 . 5; Room temperature incubation. 6; Dispense 4 uL of […] [2x] 250 mM NaOH into columns 1 to 48. 7; Centrifugation step to remove bubbles. […]
# Potency means the concentration at half of the fitted maximal effect.
row,SMILES,Potency
1,CCc1ccc(NC(=O)c2ccc3c(O)c(S(=O)(=O)c4ccccc4)c(=O)[nH]c3c2)cc1,inactive
2,Cc1ccc(C)c(N2CCN(C(=O)c3ccc(CS(=O)(=O)c4ccc(Br)cc4)o3)CC2)c1,inactive
3,O=C(NCCc1ccccc1)c1nc(-c2ccc(Cl)cc2)n2c1CCCCC2,inactive
4,COc1cccc(-c2nc(CS(=O)CC(=O)N3CCN(c4cccc(C(F)(F)F)c4)CC3)c(C)o2)c1 (centres undefined),inactive
5,Cc1ccc(C)c(C(=O)N2CCC(c3nc4c(nnn4Cc4ccccc4)c(=O)[nH]3)CC2)c1,inactive
6,Cc1cccc(CSc2ccc3nnc(CCNS(=O)(=O)c4ccccc4)n3n2)c1,inactive
7,CCc1ccc(CNC(=O)C(CC)n2nc(C)c3c(C)n(-c4ccccc4)nc3c2=O)cc1 (centres undefined),inactive
8,CCc1ccc(OCC(=O)N(Cc2ccc(C(C)C)cc2)C2CCS(=O)(=O)C2)cc1 (centres undefined),inactive
9,CCn1cc2nc(SCC(=O)Nc3ccccc3C(F)(F)F)n(Cc3ccc(C)cc3)c(=O)c2n1,inactive
10,Cc1nc2c(-c3ccccc3)c(C)nn2c(C)c1CCC(=O)N1CCN(c2ccccc2)CC1,inactive
11,C=CCc1ccccc1OCCSc1nc(-c2ccc(C(C)(C)C)cc2)nc2cc(=O)[nH]n12,inactive
12,Fc1ccc(Cn2c(-c3cccc(Br)c3)nc3ccccc32)cc1,inactive
13,COc1cc(/C=C(\C#N)C(=O)Nc2nnc(C(F)(F)F)s2)ccc1OCc1ccc(C(F)(F)F)cc1C(F)(F)F,31.6 µM (active)
14,CCc1cnc2c(c1SCc1ccccc1C)c(=O)n(C)c(=O)n2C,inactive
15,CCCCCn1c(CCCNC(=O)c2cccc(C)c2)nc2ccccc21,inactive
16,Cc1ccc(C)c(Cn2c(=O)n(CC3CCC(C(=O)N4CCOCC4)CC3)c(=O)c3sccc32)c1 (centres undefined),inactive
17,CCc1nc(Nc2ccc(F)c(Cl)c2)c2c3c(sc2n1)CCCC3,inactive
18,Cc1ccc(C)c(N2CCN(C(=O)c3cccn3-c3nnc(N4CCCCC4)s3)CC2)c1,inactive
19,CCc1ccc(-n2c(SCc3nc(-c4cc(OC)ccc4OC)no3)nnc2-c2ccccc2)cc1,inactive
20,CCN(CC)CCCNC(=O)c1ccc2c(c1)sc1nc(-c3ccc(C)cc3)cn12,inactive
21,CCOc1ccc(CCNC(=O)c2nc(-c3cccc(F)c3)n3c2CCCCC3)cc1OCC,inactive
22,COc1ccc(-n2c(-c3ccc(C)cc3)cc3c2CC(C)(C)CC3=O)c(OC)c1,inactive

row,SMILES,Potency
1,O=c1cc2nc(-c3cccs3)nc(SCCOc3ccc(Cl)cc3)n2[nH]1,inactive
2,Cc1cccc(N2CCN(C(=O)C3CCN(c4ncnc5c4nc4n5CCCCC4)CC3)CC2)c1C,inactive
3,CCCCOc1ccc(C(=O)NCC(c2ccc(Cl)cc2)N2CCOCC2)cc1 (centres undefined),inactive
4,COc1ccc(-c2coc3c2c(C)cc2oc(=O)c(CC(=O)O)c(C)c23)cc1,50.1 µM (active)
5,CC(=O)O[C@H]1C[C@@H]2CC[C@@H]3[C@H](CC[C@@]4(C)[C@H]3C[C@H]([N+]3(C)CCCCC3)[C@@H]4OC(C)=O)[C@@]2(C)C[C@@H]1[N+]1(C)CCCCC1,17.8 µM (active)
6,CCOc1ccc(CN2CCc3nc(Nc4ccc(OC)cc4OC)ncc3C2)cc1,inactive
7,CCn1cc(C(=O)NCCCOC(C)C)c(=O)c2cc(S(=O)(=O)N(C)C3CCCCC3)ccc21,inactive
8,CCCN(CCC)C(=O)Cn1c(=O)n(Cc2ccc(C(=O)NCCc3ccc(OC)c(OC)c3)cc2)c(=O)c2ccccc21,inactive
9,N#C/C(=C\c1ccc(-c2cc(Cl)ccc2Cl)o1)C(=O)Nc1cccc2ncccc12,inactive
10,CCOc1ccc(-c2nn(-c3ccccc3)cc2C2NC(=O)NC(C)=C2C(=O)OC(C)C)cc1C (centres undefined),inactive
11,Cc1ccc(-c2nc(NC(=O)CSc3cc(C)c4ccccc4n3)ns2)cc1,28.2 µM (active)
12,COc1ccc2c(C)cc(SCC(=O)Nc3nsc(-c4ccc(C(C)(C)C)cc4)n3)nc2c1,inactive
13,Cn1c(=O)c2c(-c3ccc(Br)cc3)n(CCc3ccccc3)cc2n(C)c1=O,inactive
14,Cc1ccc(C(=O)c2cn(Cc3cc(C)ccc3C)c3nc(C)ccc3c2=O)cc1,inactive
15,COc1ccc(N2CCN(C(=O)c3sc4nc5n(c(=O)c4c3C)CCC5)CC2)cc1,inactive
16,Cc1ccc(C)c(CN2C(=O)c3ccccc3S(=O)c3ccc(C(=O)N4CCC(C)CC4)cc32)c1 (centres undefined),inactive
17,O=C(NCc1ccccc1Cl)c1ccc2c(O)c(S(=O)(=O)c3ccccc3)c(=O)[nH]c2c1,inactive
18,Cc1cc2c(cc3c(SCc4ccc(Cl)cc4)nnc(C)n32)o1,inactive
19,O=C(Cc1ccccc1F)N1CCC(c2nc3c(nnn3Cc3cccc(Cl)c3)c(=O)[nH]2)CC1,inactive
20,Cc1cccc(C(=O)Nc2sc3c(c2C(=O)O)CCCC3)c1,inactive
21,Clc1ccc(-c2noc3ncnc(NCCCN4CCN(c5ccccc5)CC4)c23)cc1,inactive
22,COc1ccc(CC(=O)Nc2sc3c(c2C(=O)Nc2cccc(Cl)c2)CCCCC3)cc1,inactive
